Assay results published in PubChem BioAssay (NCI).
This is part of a sample that, as a whole, favours compounds with a hit. Of some 79,000 tested, about 15% had one in any assay. A number with no mark means an inactive call. Activity calls are given as the source filed them. Cut-off read from the data, not from the text of the source: active = growth inhibition above about 70%; inactive = the rest.

Experiments:
[1] = NCI Yeast Anticancer Drug Screen. Data for the rad50 strain (AID 155);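 note: 0% = growth of vehicle-only cultures of the same strain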; conditions: S. cerevisiae rad50 strain growth inhibition, active compounds read high
Summary of the method: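 Inhibition values express reduced yeast growth in compound-treated cultures relative to vehicle-treated controls.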

[2] = NCI Yeast Anticancer Drug Screen. Data for the mec2-1 strain (AID 157); conditions: S. cerevisiae mec2-1 strain, active compounds read high
Summary of the method: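 Readout is yeast growth inhibition, normalised to vehicle-treated controls, in the mec2-1 strain exposed to compound.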

[3] = NCI Yeast Anticancer Drug Screen. Data for the sgs1 mgt1 strain (AID 161);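 note: 0% = growth of cultures given vehicle only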; conditions: S. cerevisiae sgs1 mgt1 strain, active compounds read high
Summary of the method: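 Compounds are added to genetically altered yeast, and growth is compared with cultures given vehicle alone to give percent inhibition.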

[4] = NCI Yeast Anticancer Drug Screen. Data for the bub3 strain (AID 167); conditions: S. cerevisiae bub3 mutant strain, active compounds read high
Summary of the method: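 Steps: expose the mutant yeast strain to compound; grow alongside vehicle-treated cultures; measure growth; express inhibition against the vehicle cultures.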

[5] = NCI Yeast Anticancer Drug Screen. Data for the mlh1 rad18 strain (AID 175); conditions: S. cerevisiae mlh1 rad18 strain growth inhibition, active compounds read high
Summary of the method: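 Test agents were incubated with a yeast strain of defined genotype (DNA damage repair defect). Inhibition of growth was derived by comparison with vehicle-exposed cultures.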

[6] = NCI Yeast Anticancer Drug Screen. Data for the cln2 rad14 strain (AID 165);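 note: 0% = growth equal to vehicle treated cultures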; conditions: S. cerevisiae cln2 rad14 strain, active compounds read high
Summary of the method: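 Relative to vehicle controls, growth inhibition of compound-treated cln2 rad14 yeast was recorded.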

[7] = at 5.0 µM (retest, dose inferred, filed as 0.5)
[8] = at 50.0 µM (retest, dose inferred, filed as 5.0)

| Structure (SMILES) | growth inhibition [1, 7] | growth inhibition [1, 8] | growth inhibition ([1]; at 50.0 µM) | growth inhibition [2, 7] [%] | growth inhibition [2, 8] | growth inhibition ([2]; at 50.0 µM) | growth inhibition [3, 7] [%] | growth inhibition [3, 8] | growth inhibition ([3]; at 50.0 µM) | growth inhibition [4, 7] | growth inhibition [4, 8] | growth inhibition ([4]; at 50.0 µM) | growth inhibition [5, 7] | growth inhibition [5, 8] | growth inhibition ([5]; at 50.0 µM) | growth inhibition [6, 7] [%] | growth inhibition [6, 8] | growth inhibition ([6]; at 50.0 µM) |
| --- | --- | --- | --- | --- | --- | --- | --- | --- | --- | --- | --- | --- | --- | --- | --- | --- | --- | --- |
| O=C1c2ccccc2C(c2ccccc2)(c2ccccc2)N1c1ccccc1 | 3% | 79% (active) | 97% (active) | -1 | 80% (active) | 96.5% (active) | 28 | 90% (active) | 95.6% (active) | 5% | 81% (active) | 95.7% (active) | 57% | 89% (active) | 95.6% (active) |  |  |  |
| Cc1ccc2c(c1)C(=O)N(CC[P+](c1ccccc1)(c1ccccc1)c1ccccc1)C2=O | 81% (active) | 89% (active) | 61.8% | 63 | 85% (active) | 63.8% |  |  |  | 84% (active) | 90% (active) | 66.7% | 71% (active) | 82% (active) | 62.3% | 65 | 79% (active) | 36% |
| Cc1c(C)c2cc3c(=O)ccoc3c(C)c2oc1=O | 32% | 76% (active) | 48.1% | 1 | 38% | 19.6% | -11 | 21% | 30.5% |  |  |  | -11% | 68% | 69.6% | 8 | 45% | 42% |
| O=C(O)Cc1nc2ccccc2[nH]1 | 1% | 95% (active) | 25.9% | 9 | 70% (active) | 51.2% | 14 | 99% (active) | 2.85% | 1% | 98% (active) | -3.2% | 2% | 99% (active) | 3.05% | 0 | 34% | 14.8% |
| CCc1ccc(-c2ccccc2)cc1 | 1% | 1% | 9.45% | -1 | 6% | -2.95% |  |  |  | 9% | 10% | 9.05% | 0% | 4% | 8.75% | -7 | 6% | 76.9% (active) |
| Nc1c(/C=C/c2cc3cc(C4=NCCN4)ccc3o2)[nH]c2cc(C3=NCCN3)ccc12 | 13% | 98% (active) | 97.5% (active) | 22 | 98% (active) | 98% (active) | -2 | 99% (active) | 98.2% (active) | 7% | 98% (active) | 97% (active) | 13% | 97% (active) | 97.8% (active) |  |  |  |
| O=C(c1cccc(Cl)c1)c1ccc2ccccc2c1C(=O)O | 10% | 1% | 12.3% | -8 | 0% | 45.9% | -1 | 1% | 0.7% |  |  |  | -6% | 5% | 5.75% | -3 | -1% | 5.6% |
| O=[N+]([O-])c1ccc2c(c1)Cc1cc(O)c(I)cc1-2 |  |  |  | 13 | 92% (active) | 97.8% (active) | 3 | 93% (active) | 96.7% (active) | -4% | 93% (active) | 95.8% (active) | -2% | 95% (active) | 97.2% (active) | -10 | 91% (active) | 95.2% (active) |
| O=C(CNC(=O)c1ccccc1)NNc1ccccc1 | 16% | 62% | 86.7% (active) |  |  |  | 8 | 67% | 32.8% | 7% | 89% (active) | 32.5% | 30% | 93% (active) | 86.9% (active) |  |  |  |
| O=C(CCl)Oc1c(Br)cc(-c2ccccc2)cc1Br | 32% | 95% (active) | 77.3% (active) |  |  |  | 65 | 99% (active) | 88.8% (active) | 30% | 98% (active) | 16.9% | 73% (active) | 95% (active) | 82.2% (active) | 57 | 97% (active) | 41.9% |
| O=C(O)c1cc2cc3ccccc3cc2cc1O |  |  |  | 2 | 34% | 57.2% | 3 | 36% | 81% (active) | 0% | 22% | 51.2% | -1% | 27% | 64.7% | -1 | 14% | 55.2% |
